# Test results from PubChem BioAssay.
# Tested on: Human papillomavirus type 1a E7 protein (residues 1-88)
# Test: HPV1a E7 small-molecule binders, primary screen, biochemical, small-molecule microarray, residues 1-88, 635 nm (AID 1129)
# Settings: small-molecule microarray binding, fluorescence 635 nm; higher = more signal
row,Compound,composite z-score
1,CS(=O)(=O)CCOC(=O)C1=CC(c2ccc(CO)cc2)=CC(C2CC2)N(Cc2cc3c(cc2Br)OCO3)C=C1C(=O)OCCS(C)(=O)=O (stereo unspecified),1.21
2,O=C1O[C@@H](c2ccccc2)[C@@H](c2ccccc2)N2[C@@H](c3ccc(OCCO)cc3)[C@]3(C(=O)Nc4ccccc43)[C@@H](C(=O)Nc3nc4ccccc4s3)[C@H]12,1.26
3,CN(C)CCCCNC(=O)[C@H]1C[C@H]2C(=O)N[C@@H](Cc3ccccc3)C(=O)N2[C@H]1c1ccc(O)cc1,1.16
4,C=CCC(OC(C)=O)[C@@H]1[C@@H](N(Cc2ccc(-c3ccccc3)cc2)C(=O)Cc2ccc(F)cc2)c2cc(OCCCO)ccc2N1C(=O)c1ccc2ccccc2n1 (stereo partly specified),-0.0475
5,COC(=O)[C@@]1(Cc2ccccc2N=[N+]=[N-])COC(c2ccc(OCCCO)cc2)=N1,1.16

# Biological target: Focal adhesion kinase 1 (Homo sapiens) (UniProt Q05397)
# Test: PTK2 protein binding on printed compound slides – biochemical, small-molecule microarray, 635/667 nm fluorescence, BSA, DTT, primary screen (AID 1130);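 also: composite of spot emission at 667 nm and signal to noise over triplicate slides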
# Settings: 635 nm fluorescence, higher = more signal
# Chain of Focal adhesion kinase 1 (Homo sapiens) (Q05397 whole entry, looked up): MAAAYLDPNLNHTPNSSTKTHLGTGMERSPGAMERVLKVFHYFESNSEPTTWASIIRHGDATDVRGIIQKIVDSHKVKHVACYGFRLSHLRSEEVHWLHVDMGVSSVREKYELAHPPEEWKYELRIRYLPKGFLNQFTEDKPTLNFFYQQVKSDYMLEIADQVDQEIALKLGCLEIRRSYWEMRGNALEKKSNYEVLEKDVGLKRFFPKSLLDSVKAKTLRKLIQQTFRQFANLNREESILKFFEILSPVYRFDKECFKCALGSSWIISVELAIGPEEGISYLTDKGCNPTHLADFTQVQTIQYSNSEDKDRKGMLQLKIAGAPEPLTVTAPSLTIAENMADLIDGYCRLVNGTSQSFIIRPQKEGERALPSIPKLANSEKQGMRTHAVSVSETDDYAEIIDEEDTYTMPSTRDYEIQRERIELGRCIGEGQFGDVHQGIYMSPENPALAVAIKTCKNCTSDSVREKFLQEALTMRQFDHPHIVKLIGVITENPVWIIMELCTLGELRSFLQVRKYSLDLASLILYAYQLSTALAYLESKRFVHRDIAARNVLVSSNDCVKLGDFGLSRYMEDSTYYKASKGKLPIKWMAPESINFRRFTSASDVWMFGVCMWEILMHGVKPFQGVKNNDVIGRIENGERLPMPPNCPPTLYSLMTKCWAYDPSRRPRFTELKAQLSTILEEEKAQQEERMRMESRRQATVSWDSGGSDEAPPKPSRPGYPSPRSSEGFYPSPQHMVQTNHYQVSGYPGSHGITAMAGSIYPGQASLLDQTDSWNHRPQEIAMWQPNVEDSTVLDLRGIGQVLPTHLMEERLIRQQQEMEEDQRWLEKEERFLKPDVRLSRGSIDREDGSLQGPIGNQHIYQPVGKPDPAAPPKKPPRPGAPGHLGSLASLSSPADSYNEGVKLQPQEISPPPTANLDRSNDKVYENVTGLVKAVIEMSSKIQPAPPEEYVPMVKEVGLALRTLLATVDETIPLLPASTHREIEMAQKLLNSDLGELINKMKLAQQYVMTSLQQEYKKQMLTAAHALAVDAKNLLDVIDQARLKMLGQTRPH
row,Compound,composite z-score
1,CC(=O)Nc1cc(Br)ccc1C(=O)O,-0.0817
2,Cc1ccccc1C(O)C1C=CC2C(=O)N(C)C(=O)C2N1N1CCCCC1 (stereo unspecified),0.665
3,[N-]=[N+]=NCc1ccccc1[C@@H]1OC(c2ccc(OCCCO)cc2)=N[C@]1(Cc1ccccc1)C(=O)N1CCCCC1,0.0473
4,COCC(=C=CC[C@H](O)c1ccc(OCCO)cc1)C[C@H](O)c1cc(Cl)cc(Cl)c1O,-0.427
5,COC(=O)[C@@]1(Cc2ccc(OC)cc2)[C@H]2c3cc(C(=O)N4CCCC4)n(Cc4ccccn4)c3C[C@H]2CN1C(=O)c1ccccc1,0.464
6,COc1ccc([Si](C)(C)[C@@H]2[C@@H](CCn3cc([C@H](O)c4ccccc4)nn3)O[C@]3(C(=O)N(Cc4ccc(N5C(=O)c6cccc7cccc5c67)cc4)c4ccccc43)[C@H]2C)cc1,-0.465
7,O=C1O[C@@H](c2ccccc2)[C@@H](c2ccccc2)N2[C@@H](c3ccc(O)cc3)[C@]3(C(=O)Nc4ccc(C#CC5(O)CCCCCC5)cc43)[C@@H](C(=O)N3CCCCCCC3)[C@H]12,2.74
8,O=C1[C@]2(CO)C=C(Br)[C@@H](C[C@@H]2c2ccccc2)[C@@]12CO2,-0.0687
9,COCCOC(=O)N1C(=O)[C@@]2(c3cc(C#CCCO)ccc31)[C@H](c1ccccc1OCCO)N1[C@H](c3ccccc3)[C@H](c3ccccc3)OC(=O)[C@H]1[C@@H]2C(=O)N1CCN(c2ncccn2)CC1,0.714
10,CC=CC(O)C1C=CC2C(=O)N(c3ccccc3)C(=O)C2N1Nc1ccc(C(C)C)cc1 (stereo unspecified),0.777
11,CC(c1ccccc1)C(O)C1C=CC2C(=O)NC(=O)C2N1Nc1ccccn1 (stereo unspecified),-0.0073
12,C=CCC(OC(C)=O)[C@@H]1[C@@H](N(Cc2ccc(-c3cccc(C(F)(F)F)c3)o2)C(=O)c2ccc(C)cc2)c2cc(OCCCO)ccc2N1C(=O)c1ccc(-c2ccccc2)cc1 (stereo partly specified),0.134
13,COc1ccc([Si](C)(C)[C@@H]2[C@@H](CC(=O)N3CCC[C@H]3CO)O[C@]3(C(=O)N(C)c4c(Br)cc(C)cc43)[C@H]2C)cc1,0.393
14,O=C1O[C@H](c2ccccc2)[C@H](c2ccccc2)N2[C@H]1[C@@H](C(=O)O)[C@]1(C(=O)Nc3ccc(C#CC4=CCCCC4)cc31)[C@H]2c1ccc(OCCO)cc1,0.638
15,CCCNC(=O)[C@@]1(c2ccc([N+](=O)[O-])cc2)CC(=O)N(CC23CC4CC(CC(C4)C2)C3)[C@@H]1c1ccc(CO)cc1,0.117
16,CC(C)C[C@@H]1NC(=O)[C@H]2C[C@@H](C(=O)NCCCCCCNC(=O)CS)[C@@H](c3cccc(OCCO)c3)N2C1=O,0.236
17,Cc1cc(C)c(C(O)C2C=CC3C(=O)N(C)C(=O)C3N2Nc2ccccc2)c(C)c1 (stereo unspecified),0.471
18,O=C1OCCC=C[C@H]2OC34C=CCN(Cc5ccccc5)C(=O)[C@H]3N(CCCO)C(=O)[C@@H]4C12 (stereo partly specified),-0.0769
19,COCCOC(=O)N1C(=O)[C@@]2(c3cc(C#CCC(C(=O)OC)C(=O)OC)ccc31)[C@H](c1ccc(O)cc1)N1[C@H](c3ccccc3)[C@H](c3ccccc3)OC(=O)[C@H]1[C@@H]2C(N)=O,0.242
20,COCCOC(=O)N1C(=O)[C@@]2(c3cc(C#CCC(C(=O)OC)C(=O)OC)ccc31)[C@H](c1ccccc1OCCO)N1[C@H](c3ccccc3)[C@H](c3ccccc3)OC(=O)[C@H]1[C@@H]2C(N)=O,-0.418
21,C=CCNC(=O)[C@H]1[C@@H]2C(=O)O[C@@H](c3ccccc3)[C@@H](c3ccccc3)N2[C@@H](c2ccc(O)cc2)[C@]12C(=O)N(C(=O)OCCOC)c1ccc(C#CCCO)cc12,0.38
